Source: the antibiotic and cytotoxicity screens of Wong et al. (2023)
The whole screen tested about 39,000 compounds, of which about 3,300 (8.5%) were called active. Shown is part of a subset that was picked to be rich in actives.

The compounds below were run on HepG2 (assay: cytotoxicity call (relative viability < 0.9)). Conditions: 10 µM.
For `C[C@@H]1CN([C@H](C)CO)C(=O)c2cccc(NC(=O)c3ccno3)c2O[C@H]1CN(C)S(=O)(=O)c1cccs1`, the cytotoxicity call was “inactive”.
In the case of `C[C@H](CO)N1C[C@H](C)[C@@H](CN(C)S(=O)(=O)c2cn(C)cn2)Oc2ccc(NC(=O)C3CC3)cc2CC1=O`, the cytotoxicity call is reported as “inactive”.
With `C[C@@H]1CN([C@@H](C)CO)C(=O)c2cccc(NC(=O)Nc3ccc(C(F)(F)F)cc3)c2O[C@H]1CN(C)Cc1ccc(C(F)(F)F)cc1` the cytotoxicity call was “active”.
For `COc1cc(C(=O)OCCN2CCN(CCOC(=O)c3cc(OC)c(OC)c(OC)c3)CC2)cc(OC)c1OC`, the cytotoxicity call was “inactive”.
In the case of `O=C(Nc1ccc(Cl)cc1)Nc1ccc(Cl)c(Cl)c1`, the cytotoxicity call is reported as “active”.
With `C[C@H]1CN([C@@H](C)CO)C(=O)c2cc(NC(=O)CCCCCC(=O)Nc3ccccc3N)ccc2O[C@H]1CN(C)C(=O)Nc1ccc(C(F)(F)F)cc1` the cytotoxicity call was “active”.
`O=C(Nc1ccc(C(F)(F)F)cc1)Nc1ccc2c(c1)[C@H]1C[C@@H](CC(=O)N3CCc4ccccc4C3)O[C@@H](CO)[C@H]1O2` was tested, and the cytotoxicity call was “inactive”.
For `C[C@H]1CN([C@@H](C)CO)C(=O)c2cc(NC(=O)Nc3cccc4ccccc34)ccc2O[C@H]1CN(C)Cc1ccc(C(F)(F)F)cc1`, the cytotoxicity call was “inactive”.
With `C[C@@H]1CCCCO[C@H](CN(C)Cc2ccc3c(c2)OCO3)[C@H](C)CN([C@H](C)CO)C(=O)c2cc(NC(=O)NC3CCCCC3)ccc2O1` the cytotoxicity call was “inactive”.
For `C[C@H]1CN([C@@H](C)CO)C(=O)c2cccc(NC(=O)c3cnccn3)c2O[C@@H]1CN(C)Cc1ccc(C(=O)O)cc1`, the cytotoxicity call was “inactive”.
In the case of `COCC#Cc1ccc2c(c1)O[C@H](CN(C)C(=O)Nc1ccccc1F)[C@@H](C)CN([C@H](C)CO)S2(=O)=O`, the cytotoxicity call is reported as “inactive”.
`Cc1c(Cl)cccc1Nc1ccccc1C(=O)O` was tested, and the cytotoxicity call was “inactive”.
`CC(C)N1C[C@@H](CN(C)Cc2ccc(Oc3ccccc3)cc2)Oc2c(NC(=O)c3ccncc3)cccc2C1=O` was tested, and the cytotoxicity call was “active”.
`C[C@H]1CN([C@@H](C)CO)C(=O)Cc2cc(NC(=O)c3ccncc3)ccc2O[C@@H]1CN(C)S(C)(=O)=O` was tested, and the cytotoxicity call was “inactive”.
For `CN(C)CCCCNC(=O)[C@@H]1C[C@@H]2C(=O)N[C@@H](CCCC[N+](C)(C)C)C(=O)N2[C@@H]1c1ccc(O)cc1`, the cytotoxicity call was “inactive”.
`CO[C@H]1CN(C)C(=O)c2ccc(NS(=O)(=O)c3cn(C)cn3)cc2OC[C@@H](C)N(Cc2cccc(F)c2)C[C@@H]1C` was tested, and the cytotoxicity call was “inactive”.
With `Cc1noc(C)c1NC(=O)N(C)C[C@@H]1Oc2ccc(NS(=O)(=O)c3c(C)noc3C)cc2C(=O)N([C@@H](C)CO)C[C@H]1C` the cytotoxicity call was “inactive”.
With `C[C@H]1CN([C@@H](C)CO)C(=O)c2cccc(NC(=O)Nc3ccc(F)cc3)c2O[C@@H]1CN(C)Cc1ccc(C(=O)Nc2ccccc2N)cc1` the cytotoxicity call was “inactive”.
In the case of `C[C@@H]1CCCCO[C@@H](CN(C)Cc2ccc(Cl)c(Cl)c2)[C@H](C)CN([C@H](C)CO)C(=O)c2cc(NC(=O)Nc3ccccc3)ccc2O1`, the cytotoxicity call is reported as “active”.
`C[C@@H]1CN([C@@H](C)CO)C(=O)Cc2cc(NC(=O)Nc3cccc4ccccc34)ccc2O[C@@H]1CN(C)Cc1ccncc1` was tested, and the cytotoxicity call was “active”.
`CCN1CCC(N(C)S(=O)(=O)c2cn(C)c(=O)n(C)c2=O)CC1` was tested, and the cytotoxicity call was “inactive”.
With `CC(C)NC(=O)N(C)C[C@H]1OCc2cnnn2CCCC(=O)N([C@H](C)CO)C[C@H]1C` the cytotoxicity call was “inactive”.
`C[C@@H]1CN([C@@H](C)CO)S(=O)(=O)c2ccc(C#CCC3CCCC3)cc2O[C@@H]1CN(C)C(=O)CN(C)C` was tested, and the cytotoxicity call was “active”.
In the case of `C[C@@H]1CN([C@@H](C)CO)C(=O)Cc2cc(NS(=O)(=O)c3ccc(F)cc3)ccc2O[C@H]1CN(C)Cc1ccc(Oc2ccccc2)cc1`, the cytotoxicity call is reported as “inactive”.
`O=C(NCc1nc2ccccc2[nH]1)C1=C[C@@H](c2ccc(Br)cc2)C[C@@H](OCc2ccc(CO)cc2)O1` was tested, and the cytotoxicity call was “active”.
With `CCO[C@H]1OC(C(N)=O)=C[C@@H](C)[C@@H]1CCCO` the cytotoxicity call was “inactive”.
With `COCC#Cc1ccc2c(c1)O[C@H](CN(C)C(=O)Nc1ccccc1F)[C@H](C)CN([C@@H](C)CO)S2(=O)=O` the cytotoxicity call was “inactive”.
In the case of `CCOc1ccccc1OCCNC(C)Cc1ccc(OC)c(S(N)(=O)=O)c1.Cl` (stereo unspecified), the cytotoxicity call is reported as “inactive”.
In the case of `O=C(C[C@@H]1CC[C@@H]2[C@H](COC[C@@H](O)CN2C(=O)Nc2ccc(Cl)cc2)O1)NCCc1ccncc1`, the cytotoxicity call is reported as “inactive”.
For `C[C@H]1CCCCO[C@H](CN(C)C(=O)c2ccccc2)[C@@H](C)CN([C@@H](C)CO)C(=O)c2cc(NC(=O)Nc3ccc(C(F)(F)F)cc3)ccc2O1`, the cytotoxicity call was “inactive”.
`C[C@@H]1CN([C@@H](C)CO)C(=O)c2cccc(NC(=O)c3nc4ccccc4s3)c2O[C@H]1CN(C)C(=O)Nc1ccc(F)cc1` was tested, and the cytotoxicity call was “inactive”.
`CCc1nc2ccc(C(=O)NC3CCN(Cc4ccccc4)CC3)cn2c1N(C)Cc1cc2ccccc2s1` was tested, and the cytotoxicity call was “active”.
`O=C(C[C@@H]1C=C[C@H](NC(=O)c2ccc(F)cc2)[C@H](CO)O1)NCc1ccncn1` was tested, and the cytotoxicity call was “inactive”.
`CO[C@H]1CN(C)C(=O)c2ccc(NC(=O)c3ccccc3)cc2OC[C@H](C)N(C(=O)CN(C)C)C[C@@H]1C` was tested, and the cytotoxicity call was “inactive”.
In the case of `C[C@H](CO)N1C[C@H](C)[C@@H](CN(C)S(C)(=O)=O)Oc2ccc(NS(=O)(=O)c3ccc(Cl)cc3)cc2CC1=O`, the cytotoxicity call is reported as “inactive”.
In the case of `C[C@H]1CN([C@@H](C)CO)C(=O)c2cc(NS(=O)(=O)c3ccc(Cl)cc3)ccc2O[C@H]1CN(C)Cc1ccc(-c2ccccc2)cc1`, the cytotoxicity call is reported as “inactive”.
In the case of `[N-]=[N+]=NCc1ccccc1C[C@]1(C(=O)NC[C@@H](O)CO)N=C(c2ccc(OCCCO)cc2)O[C@H]1c1ccccc1`, the cytotoxicity call is reported as “inactive”.
With `C[C@@H]1CN([C@H](C)CO)C(=O)c2cc(NS(=O)(=O)c3ccccc3)ccc2O[C@@H](C)CCCCO[C@H]1CN(C)C(=O)Nc1ccccc1` the cytotoxicity call was “inactive”.
`C[C@@H]1CN([C@H](C)CO)C(=O)c2cc(Br)cnc2O[C@@H]1CN(C)Cc1ccc2c(c1)OCO2` was tested, and the cytotoxicity call was “inactive”.
In the case of `C[C@@H]1CN([C@H](C)CO)S(=O)(=O)c2ccc(-c3cncnc3)cc2O[C@@H]1CN(C)C(=O)c1cccc(F)c1`, the cytotoxicity call is reported as “inactive”.
`Nc1ccc(CCNc2ncnc3c2ncn3[C@@H]2O[C@H](CO)[C@@H](O)[C@H]2O)cc1` was tested, and the cytotoxicity call was “inactive”.
With `COc1ccc(S(=O)(=O)N(C)C[C@H]2Oc3ccc(NS(=O)(=O)c4cccs4)cc3C(=O)N([C@H](C)CO)C[C@@H]2C)cc1` the cytotoxicity call was “inactive”.
In the case of `O=C(C[C@H]1CC[C@@H]2NC[C@@H](O)COC[C@H]2O1)NCCN1CCCCC1`, the cytotoxicity call is reported as “inactive”.
`C[C@@H]1CCCCO[C@@H](CN(C)S(=O)(=O)c2cn(C)cn2)[C@H](C)CN([C@@H](C)CO)C(=O)c2cc(NC(=O)Nc3cccc4ccccc34)ccc2O1` was tested, and the cytotoxicity call was “inactive”.
`C[C@@H]1CCCCO[C@@H](CN(C)CC2CC2)[C@H](C)CN([C@H](C)CO)C(=O)c2cc(NC(=O)Nc3ccccc3)ccc2O1` was tested, and the cytotoxicity call was “inactive”.
For `C[C@@H]1CCCCO[C@@H](CN(C)C(=O)Nc2ccc(C(F)(F)F)cc2)[C@H](C)CN([C@@H](C)CO)C(=O)c2cc(NS(=O)(=O)c3cccs3)ccc2O1`, the cytotoxicity call was “inactive”.
